High-throughput results (PubChem)
Sm TGR block = blocks Schistosoma mansoni thioredoxin glutathione reductase; purified TGR, DTNB reduction, TNB absorbance 405 nm; Potency, µM (titrated, usually from 114 µM), for the others: at the highest dose activity change, negative = inhibition, usual class: inhibitors; 3% of 360,000 active; AID 485364; also: % is scaled to controls: 0 for no effect and ±100 for the full control effect; nearly all actives have a fitted effect of over 60% in size
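TGR 20 nM + NADPH 100 uM (dispensed conc.), cpd preinc 15 min RT; start with NADPH (500 uM addition) then DTNB (15 mM addition). Kinetic TNB absorbance, 405 nm filter. Four-parameter Hill fit across titration.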
SARS PLpro yeast = SARS-CoV PLP inhibition in yeast; S. cerevisiae expressing SARS-CoV PLpro, growth rescue; Potency, µM (top dose mostly 32.9 µM), without a hit: at the highest dose activity, positive = growth rescue, most hits filed as activators; 0.19% of 330,000 active; AID 485353; calls by dose curve; also: 0% is about no effect; nearly all actives have a fitted effect of over 55% in size
Tb PYK inh = inhibitors of Trypanosoma brucei pyruvate kinase | Q57TT1 | TbPYK enzyme, Kinase-Glo Plus ATP luminescence, 45 min | Potency, µM (top dose mostly 76.8 µM), for the others: at the highest dose activity, negative = inhibition, hits mostly inhibitors | 0.12% of 410,000 active; also: % is scaled to controls: 0 for no effect and ±100 for the full control effect; nearly all actives have a fitted effect of over 50% in size
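Enzyme and substrate buffer are dispensed first and compound is pin-transferred. ADP at 130 uM final then starts the reaction, which runs 45 min at room temperature. Detection reagent is added for 10 min before luminescence is imaged.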
AmpC inh no detg = inhibitors of E. coli AmpC beta-lactamase without detergent. Potency, µM (highest dose often 57.1 µM), for the others: at the top dose activity change, negative = inhibition, hits mostly inhibitors. AmpC nitrocefin hydrolysis, absorbance 480 nm, 0.0001% Triton. P00811. 0.52% of 330,000 active;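 also: plate controls were no compound for no effect and no enzyme for full effect; nearly all actives have a fitted effect of over 20% in size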
Target sequence (P00811 whole entry, looked up): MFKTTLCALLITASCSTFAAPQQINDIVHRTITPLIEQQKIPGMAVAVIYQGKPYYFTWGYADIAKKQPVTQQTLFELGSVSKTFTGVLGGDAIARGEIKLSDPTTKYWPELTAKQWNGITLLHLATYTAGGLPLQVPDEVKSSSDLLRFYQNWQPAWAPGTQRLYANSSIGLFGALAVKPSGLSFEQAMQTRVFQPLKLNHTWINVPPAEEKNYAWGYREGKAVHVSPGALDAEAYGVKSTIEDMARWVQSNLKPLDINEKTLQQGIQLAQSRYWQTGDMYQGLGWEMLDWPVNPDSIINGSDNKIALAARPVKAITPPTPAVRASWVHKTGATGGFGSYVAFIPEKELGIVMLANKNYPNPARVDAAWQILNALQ
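20 mM phosphate pH 7.0 + 0.01% (detergent screen) or 0.0001% Triton X-100; 5.3 nM AmpC reagent; cpd preinc 15 min RT; nitrocefin (800 uM stock) to start; A480 q20 s × 4 min; Activity was normalised to no-enzyme and no-compound control wells.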
RE007 growth inh = less growth of the S. pombe RE007 Vpr strain; AID 651644; 0.21% of 360,000 active; Potency, µM (series often up to 92.2 µM), for inactives: at the top dose activity change, negative = less growth, most hits filed as inhibitors; S. pombe RE007 Vpr strain, BacTiter-Glo ATP luminescence, 24 h; active = well fitted falling curve with a large enough effect; inconclusive = small, poorly fitted or top-dose-only effect; inactive = no such curve, though single readings can be large or run the other way; also: % is scaled to controls: 0 for no effect and ±100 for the full control effect; nearly all actives have a fitted effect of over 50% in size
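Fission yeast RE007 carrying one integrated HIV-1 vpr copy, seeded at OD 0.01 in PMG+AL medium with 23 nL pinned compound. Grown 24 h at 30 degrees; viability read by BacTiter-Glo luminescence after 5 min.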
AmpC inh detg = AmpC beta-lactamase inhibition with detergent present | 0.041% of 370,000 active | AmpC hydrolysis of nitrocefin, absorbance 480 nm, 0.01% Triton | Potency, µM (doses to about 114 µM), for inactives: at the top dose activity change, negative = inhibition, actives largely listed as inhibitors;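 also: 0% = no-compound wells and -100% = no-enzyme wells; nearly all actives have a fitted effect of over 25% in size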
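AmpC (5.3 nM in the dispensed reagent) in 20 mM phosphate pH 7.0 with 0.01% (detergent screen) or 0.0001% Triton X-100 was preincubated with compounds for 15 min at room temperature. Nitrocefin was then added from an 800 uM solution, and hydrolysis was followed at 480 nm.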
* = called active by the depositor; ? = inconclusive; . = no result given; [ ] = another dose, or the depositor's remark. Shown are actives, neighbours in structure and some others; about 3.3% of the full set was active somewhere. Unless noted, calls follow the shape of the dose curve; as a rule, active = well fitted curve in the direction sought with a large enough effect; inconclusive = small, poorly fitted or top-dose-only effect, or another doubt; inactive = no such curve, though single readings can be large; an effect the other way counts as inactive or inconclusive. Potency is read from the fitted curve at half-maximal effect.

SMILES | Sm TGR block | SARS PLpro yeast | Tb PYK inh | AmpC inh no detg | RE007 growth inh | AmpC inh detg
O=C(CCl)N(Cc1ccccc1)c1ccccc1 | 5µM* | 1% | 3% | -29% | 10% | ?
N#Cc1ccc(/C=C/C(=O)c2ccccc2)cc1 | 8.9µM* | -5% | 1% | -15% | . | 8%
CCCCn1c(SCC(=O)NCc2ccco2)nnc1-c1ccoc1C | 28µM* | 2% | -15% | 49% | 4% | ?
Cc1ccc(/C=C2/NC(=O)N(Cc3ccc(Br)cc3)C2=O)o1 | 50µM* | -53% | ? | 2.5µM* | . | -6%
Cc1[nH]c2ccccc2c1Cc1n[nH]c(=S)n1C | -9% | 10% | ? | -27% | -8% | -3%
O=[N+]([O-])c1ccccc1S(=O)(=O)NCCSCc1ccco1 | 25µM* | -2% | -7% | -34% | 21% | -7%
CC1=C(C(=O)Nc2cccc(C(F)(F)F)c2)C2(CCN(C(C)C)CC2)OC1=O | -1% | . | -3% | . | . | 3%
CN(C)CCOC1=Cc2ccccc2Sc2ccc(Cl)cc21 | . | . | -4% | . | . | .
CS(=O)(=O)N1N=C(c2cccs2)CC1c1ccccc1O (stereo not given) | 19% | 0% | 2% | -22% | 13% | 1%
CC(C)Cc1nn2c(=O)cc(COC(=O)c3ccc4c(c3)OCO4)nc2s1 | -4% | . | 2% | . | . | -8%
Clc1nc(CN2CCOCC2)nc2sc3c(c12)CCC3 | -34% | 23% | 1% | -2% | -13% | 2%
CCCCN(CC)Cc1ccc(CNC(=S)Nc2cccc(F)c2)o1 | 40µM* | -2% | 3% | 35% | -27% | -1%
COc1ccc(-n2c(-c3ccc(C)cc3)cc3c2CC(C)(C)CC3=O)c(OC)c1 | 9% | . | 4% | . | . | 18%
Cc1ccc2cc3cc(C(=O)NCCCN4CCCCCC4)oc3nc2c1 | 32µM* | -1% | -6% | 50% | ? | 2%
COc1cc(-c2nnc(NC(=O)CCS(=O)(=O)c3ccccc3)o2)cc(OC)c1OC | 28µM* | 2% | 6% | -13% | 2% | 5%
Cc1ccc2nc(-c3cc(NC(=O)/C=C/c4ccccc4)ccc3Cl)oc2c1 | -6% | . | -3% | . | . | -2%
CCN1CCN(C(c2ccc(C(F)(F)F)cc2)c2ccc3cccnc3c2O)CC1 (stereo not given) | 0% | -11% | 6% | 81% | 20% | -5%
CC(C)c1ccc(C(=O)CSc2ncn[nH]2)cc1 | -10% | -10% | ? | -16% | 11% | -7%
COc1ccc(OCC(=O)NCCS(=O)(=O)N2CCN(c3cccc(Cl)c3)CC2)cc1 | 4% | . | 5% | . | . | 7%
COc1cc(N)c(Cl)cc1C(=O)OCC(=O)Nc1cccnc1Cl | -4% | -1% | -5% | 35µM* | -3% | ?
O=C(O)c1ccccc1N/N=C/c1c(Sc2nnnn2-c2ccccc2)nc2ccccn2c1=O | 40µM* | 0% | 3% | -35% | 14% | 4%
O=[N+]([O-])c1ccc(Sc2cccc[n+]2[O-])c2nonc12 | 0.28µM* | -7% | 18µM* | -25% | 10µM* | -10%
COc1ccccc1CNc1ccc(-c2nc(-c3ccccn3)no2)cc1[N+](=O)[O-] | -7% | . | 1% | . | . | -6%
COc1cccc(CNC(=O)c2nn(-c3ccccc3Cl)nc2CO)c1 | 1% | . | 1% | . | . | -8%
Cn1cccc1Cc1nnc(SCC(=O)N2CCCCCC2)n1-c1ccc(F)cc1 | ? | -9% | -3% | 89% | -9% | -2%
SMILES | Sm TGR block | SARS PLpro yeast | Tb PYK inh | AmpC inh no detg | RE007 growth inh | AmpC inh detg
c1ccc(CSc2nnc(-c3ccco3)n2Cc2ccco2)cc1 | 45µM* | -33% | -1% | -18% | 21% | -10%
Cc1ccc(C2NC(=O)NC3=C2CCc2ccccc23)cc1 (stereo not given) | 40µM* | -14% | 2% | -14% | -10% | ?
O=C(c1ccccc1)N1CCCCC1CCN1CCCCC1 (stereo not given) | -11% | . | -12% | . | . | -7%
N#CC1=C(N)OC2=C(C(=O)CCC2)C1c1ccccc1 (stereo not given) | 5% | 1% | -1% | -6% | 14% | ?
COc1ccc(/C(O)=C/C(=O)C(=O)NNC(=O)c2ccccc2)cc1 | 14µM* | 2% | -6% | -38% | 2% | 1%
Cc1ccc(-n2ncc(C(=O)NCCCN3CCc4ccccc4C3)c2C2CCN(C(=O)OC(C)(C)C)CC2)c(C)c1 | -2% | . | 1% | . | . | -5%
O=C(CSc1nc2ncc(Br)cc2[nH]1)c1cccc([N+](=O)[O-])c1 | -4% | -18% | 9% | 32µM* | 12% | ?
O=C(NC1CC1)C1=C[C@@H](c2coc3ccccc3c2=O)C[C@@H](OCCCCO)O1 | 45µM* | -3% | -8% | 47% | 1% | -2%
CCOC(=O)C(=CNc1ccc(-c2ccco2)c(Cl)c1)C(=O)OCC | 14µM* | -1% | -5% | 24% | -12% | -10%
O=[N+]([O-])c1cc(-c2nc(-c3ccccc3)no2)ccc1NC1CCCC1 | -7% | . | 3% | . | . | 5%
Cc1ccc(-c2nn(-c3ccc(F)cc3F)c3c2cnc2ccc(F)cc23)cc1 | 4% | . | -1% | . | . | 7%
O=C(O)c1ccc(CSc2nc3ccccc3[nH]2)cc1 | -10% | -9% | -5% | -16% | -10% | 0%
COc1ccc(OC)c(NC(=O)[C@@]2(CC(=O)O)CC(/C=C/c3ccccc3)=NO2)c1 | ? | 2% | -2% | -35% | -13% | -2%
O=C(CSc1nc2c([nH]c3ccccc32)c(=O)n1-c1ccc(F)cc1)NCc1ccco1 | -5% | 16% | -2% | 22µM* | 3% | 7%
Cc1cc(/C=C(\C#N)C(=O)NCCc2c[nH]c3ccccc23)c(C)n1C | -4% | 6% | 1% | 25µM* | -1% | -6%
Cc1csc(/C(=N/OC(=O)c2ccco2)C(N)=O)n1 | 4µM* | 0% | -9% | -16% | -11% | -6%
N#Cc1ccccc1CSc1nnc(-c2ccccc2)o1 | 8% | . | 3% | . | . | -3%
O=C1/C(=C\Nc2ccc(OC(F)(F)F)cc2)CCN1c1ncccn1 | ? | -12% | 4% | -12% | 8% | -2%
Cc1ccc2c(c1)Oc1ccc(NC(=O)CCCl)cc1C(=O)N2 | 0% | 0% | -5% | 20µM* | 10% | ?
